Test results published in PubChem BioAssay AID1159580 (chemical genetic matrix, 2015).
Where “and” joins values, the source holds several entries; their conditions need not be identical. Identical values can stand only once. Out of some 5,500 compounds screened, about 2,000 (36%) were called active. Inconclusive results (about 18%) are left out. Rule as the data show it: active = normalized growth mostly below about 0.91 (no sharp cut-off); inconclusive = no clear call, values can overlap the other calls; inactive = mostly above about 0.92. Some of the results follow.

Experiment: chemical genetic growth profiling, strain panel (AID 1159580);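 also: tested at 20 µM; growth read once vehicle control cultures reached saturation at 30 °C; 1 = growth at the plate median or of vehicle wells; lower values mean less growth of the strain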
Settings: S. cerevisiae deletion strains, growth OD

Measured: normalized growth

CCCCOc1ccc(C(=O)CCN2CCCCC2)cc1
0.415 (active) and 0.996 (inactive): locus YJL095W, strain BCK1, stronger effect = lower value
active: locus YAL013W, strain DEP1, stronger effect = lower value 0.807 | locus YAL021C, strain ccr4, stronger effect = lower value 0.871 | locus YAL026C, strain drs2, stronger effect = lower value 0.107 | locus YBR009C, strain hhf1, stronger effect = lower value 0.879 | locus YBR231C, strain swc5, stronger effect = lower value 0.866 | locus YBR279W, strain paf1, stronger effect = lower value 0.931 | locus YCL029C, strain bik1, stronger effect = lower value 0.857 | locus YCL061C, strain MRC1, stronger effect = lower value 0.875 | locus YCL069W, strain vba3, stronger effect = lower value 0.139 | locus YDL035C, strain GPR1, stronger effect = lower value 0.772 | locus YDL074C, strain BRE1, stronger effect = lower value 0.5 | locus YDL134C, strain PPH21, stronger effect = lower value 0.137 | locus YDL192W, strain arf1, stronger effect = lower value 0.54 | locus YDR069C, strain doa4, stronger effect = lower value 0.898 | locus YDR137W, strain rgp1, stronger effect = lower value 0.769 | locus YDR162C, strain NBP2, stronger effect = lower value 0.44 | locus YDR195W, strain ref2 1.29 [resistant] | locus YDR318W, strain mcm21, stronger effect = lower value 0.0958 | locus YDR334W, strain swr1, stronger effect = lower value 0.851 | locus YDR335W, strain msn5, stronger effect = lower value 0.277 | locus YDR388W, stronger effect = lower value 0.53 | locus YDR392W, strain spt3, stronger effect = lower value 0.108 | locus YDR502C, strain sam2, stronger effect = lower value 0.657 | locus YEL003W, strain gim4, stronger effect = lower value 0.888 | locus YEL037C, strain rad23, stronger effect = lower value 0.853 | locus YEL061C, strain CIN8 (second series), stronger effect = lower value 0.446 | locus YEL061C, strain CIN8, stronger effect = lower value 0.675 | locus YER016W, strain bim1, stronger effect = lower value 0.9 | locus YER110C, stronger effect = lower value 0.275 | locus YER155C, strain BEM2 (second series), stronger effect = lower value 0.146 | locus YER155C, strain BEM2, stronger effect = lower value 0.258 | locus YER167W, strain BCK2, stronger effect = lower value 0.277 | locus YFR010W, strain ubp6, stronger effect = lower value 0.815 | locus YGL086W, strain mad1, stronger effect = lower value 0.157 | locus YGL173C, strain kem1, stronger effect = lower value 0.845 | locus YGL240W, strain doc1, stronger effect = lower value 0.85 | locus YGL248W, strain PDE1, stronger effect = lower value 0.0961 | locus YGL253W, strain hxk2, stronger effect = lower value 0.252 | locus YGR078C, strain PAC10, stronger effect = lower value 0.187 | locus YGR135W, strain pre9, stronger effect = lower value 0.42 | locus YGR229C, strain SMI1, stronger effect = lower value 0.428 | locus YGR252W, strain gcn5, stronger effect = lower value 0.402 | locus YHR013C, strain ard1, stronger effect = lower value 0.707 | locus YHR027C, strain rpn1, stronger effect = lower value 0.901 | locus YHR079C, strain IRE1 (second series), stronger effect = lower value 0.854 | locus YHR094C, strain hxt1, stronger effect = lower value 0.0833 | locus YHR129C, strain ARP1, stronger effect = lower value 0.413 | locus YHR142W, strain chs7, stronger effect = lower value 0.155 | locus YHR200W, strain rpn10, stronger effect = lower value 0.838 | locus YIL066C, strain RNR3, stronger effect = lower value 0.134 | locus YIL073C, strain SPO22, stronger effect = lower value 0.281 | locus YIR030C, strain dcg1, stronger effect = lower value 0.486 | locus YJL095W, strain BCK1 (second series), stronger effect = lower value 0.734 | locus YJL134W, strain LCB3, stronger effect = lower value 0.533 | locus YJL164C, strain tpk1, stronger effect = lower value 0.883 | locus YJL168C, strain set2, stronger effect = lower value 0.468 | locus YJL187C, strain SWE1 (second series), stronger effect = lower value 0.84 | locus YJR043C, strain POL32, stronger effect = lower value 0.636
0.135 (active) and 0.992 (inactive): locus YHR030C, strain SLT2, stronger effect = lower value
inactive: locus YAL030W, strain snc1, stronger effect = lower value 0.977 | locus YBL061C, strain skt5, stronger effect = lower value 0.968 | locus YBR021W, strain FUR4, stronger effect = lower value 0.918 | locus YBR023C, strain chs3, stronger effect = lower value 0.95 | locus YBR171W, strain sec66, stronger effect = lower value 0.981 | locus YBR229C, strain ROT2, stronger effect = lower value 1 | locus YCL011C, strain gbp2, stronger effect = lower value 0.966 | locus YCL016C, strain dcc1, stronger effect = lower value 0.927 | locus YCR088W, strain abp1, stronger effect = lower value 0.94 | locus YDL005C, strain med2, stronger effect = lower value 0.994 | locus YDL040C, strain nat1, stronger effect = lower value 0.989 | locus YDL101C, strain DUN1, stronger effect = lower value 0.907 | locus YDL185W, strain tfp1, stronger effect = lower value 0.961 | locus YDR001C, strain nth1, stronger effect = lower value 0.992 | locus YDR101C, strain arx1, stronger effect = lower value 0.951 | locus YDR159W, strain sac3, stronger effect = lower value 0.913 | locus YDR297W, strain sur2, stronger effect = lower value 0.952 | locus YER015W, strain faa2, stronger effect = lower value 0.967 | locus YER111C, strain swi4, stronger effect = lower value 0.979 | locus YGL078C, strain dbp3, stronger effect = lower value 0.928 | locus YGL167C, strain pmr1, stronger effect = lower value 0.986 | locus YGL227W, strain vid30, stronger effect = lower value 0.997 | locus YHR079C, strain IRE1, stronger effect = lower value 1.04 | locus YIL125W, strain kgd1, stronger effect = lower value 0.957 | locus YJL092W, strain hpr5, stronger effect = lower value 0.918 | locus YJL115W, strain asf1, stronger effect = lower value 0.926 | locus YJL129C, strain trk1, stronger effect = lower value 0.899 | locus YJL154C, strain vps35, stronger effect = lower value 0.968 | locus YJL166W, strain qcr8, stronger effect = lower value 0.925 | locus YJL187C, strain SWE1, stronger effect = lower value 0.962
